The full data set covers some 7,900 targets. This sample favours those with a hit. About 0.6% of all pairs of compound and target were hits. A number with no mark means an inactive call.
Experiments:
Assay in all cases: log2 fold change, soluble protein after heating vs DMSO (PISA); higher = thermal stabilisation; K562 cells, 10 uM, 30 min; active = over 0.2 and 3.5 SD of the protein, either way, in both replicates (recomputed)
[1] = compound: NC(=O)Nc1cc(-c2cccc(F)c2)sc1C(=O)N[C@H]1CCCNC1
Outline: (§1)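 Soluble protein was quantified by TMTpro 16plex LC-MS/MS after channel sums were equalised. It was obtained as the supernatant after 21,000xg for 90 min from pooled aliquots of K562 cells (2×10^6 cells/mL, 10 μM compound, 30 min) heated for 3 min across 48°C-58°C and extracted in PBS with 0.5% NP-40 at 4°C. Thermal stability values are relative to control samples and come from duplicates. They are given as log2 fold changes.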

[2] = compound: NC(=O)c1cnc(N[C@@H]2CCCC[C@@H]2N)nc1Nc1cccc(-n2nccn2)c1
Outline: as §1

[3] = compound: NC1(c2ccc(-c3nc4ccn5c(=O)[nH]nc5c4cc3-c3ccccc3)cc2)CCC1
Outline: as §1

[4] = compound: NCC(=O)Nc1ccc(-n2nc(C(F)(F)F)cc2-c2ccc3c(ccc4ccccc43)c2)cc1
Outline: as §1

[5] = compound: Nc1ccccc1NC(=O)c1ccc(CNC(=O)OCc2cccnc2)cc1 [entinostat]
Outline: as §1

[6] = compound: O=C(CCCCCCC(=O)Nc1ccccc1)NO [vorinostat]
Outline: as §1

[7] = compound: O=C(CCCCCCNC(=O)c1cnc(N(c2ccccc2)c2ccccc2Cl)nc1)NO [citarinostat]
Outline: as §1

[8] = compound: O=C(O)c1ccc2c(c1)nc(Nc1cccc(Cl)c1)c1ccncc12 [silmitasertib]
Outline: as §1

[9] = compound: O=C1NC(=O)C(c2cnc3ccccn23)=C1c1cn2c3c(cc(F)cc13)CN(C(=O)N1CCCCC1)CC2
Outline: as §1

[10] = compound: c1cc(OCCN2CCCCC2)cc(-c2n[nH]c3ccc(-c4nnc[nH]4)cc23)c1
Outline: as §1

UniProt Q9P2P6, sequence (Q9P2P6 whole entry, looked up): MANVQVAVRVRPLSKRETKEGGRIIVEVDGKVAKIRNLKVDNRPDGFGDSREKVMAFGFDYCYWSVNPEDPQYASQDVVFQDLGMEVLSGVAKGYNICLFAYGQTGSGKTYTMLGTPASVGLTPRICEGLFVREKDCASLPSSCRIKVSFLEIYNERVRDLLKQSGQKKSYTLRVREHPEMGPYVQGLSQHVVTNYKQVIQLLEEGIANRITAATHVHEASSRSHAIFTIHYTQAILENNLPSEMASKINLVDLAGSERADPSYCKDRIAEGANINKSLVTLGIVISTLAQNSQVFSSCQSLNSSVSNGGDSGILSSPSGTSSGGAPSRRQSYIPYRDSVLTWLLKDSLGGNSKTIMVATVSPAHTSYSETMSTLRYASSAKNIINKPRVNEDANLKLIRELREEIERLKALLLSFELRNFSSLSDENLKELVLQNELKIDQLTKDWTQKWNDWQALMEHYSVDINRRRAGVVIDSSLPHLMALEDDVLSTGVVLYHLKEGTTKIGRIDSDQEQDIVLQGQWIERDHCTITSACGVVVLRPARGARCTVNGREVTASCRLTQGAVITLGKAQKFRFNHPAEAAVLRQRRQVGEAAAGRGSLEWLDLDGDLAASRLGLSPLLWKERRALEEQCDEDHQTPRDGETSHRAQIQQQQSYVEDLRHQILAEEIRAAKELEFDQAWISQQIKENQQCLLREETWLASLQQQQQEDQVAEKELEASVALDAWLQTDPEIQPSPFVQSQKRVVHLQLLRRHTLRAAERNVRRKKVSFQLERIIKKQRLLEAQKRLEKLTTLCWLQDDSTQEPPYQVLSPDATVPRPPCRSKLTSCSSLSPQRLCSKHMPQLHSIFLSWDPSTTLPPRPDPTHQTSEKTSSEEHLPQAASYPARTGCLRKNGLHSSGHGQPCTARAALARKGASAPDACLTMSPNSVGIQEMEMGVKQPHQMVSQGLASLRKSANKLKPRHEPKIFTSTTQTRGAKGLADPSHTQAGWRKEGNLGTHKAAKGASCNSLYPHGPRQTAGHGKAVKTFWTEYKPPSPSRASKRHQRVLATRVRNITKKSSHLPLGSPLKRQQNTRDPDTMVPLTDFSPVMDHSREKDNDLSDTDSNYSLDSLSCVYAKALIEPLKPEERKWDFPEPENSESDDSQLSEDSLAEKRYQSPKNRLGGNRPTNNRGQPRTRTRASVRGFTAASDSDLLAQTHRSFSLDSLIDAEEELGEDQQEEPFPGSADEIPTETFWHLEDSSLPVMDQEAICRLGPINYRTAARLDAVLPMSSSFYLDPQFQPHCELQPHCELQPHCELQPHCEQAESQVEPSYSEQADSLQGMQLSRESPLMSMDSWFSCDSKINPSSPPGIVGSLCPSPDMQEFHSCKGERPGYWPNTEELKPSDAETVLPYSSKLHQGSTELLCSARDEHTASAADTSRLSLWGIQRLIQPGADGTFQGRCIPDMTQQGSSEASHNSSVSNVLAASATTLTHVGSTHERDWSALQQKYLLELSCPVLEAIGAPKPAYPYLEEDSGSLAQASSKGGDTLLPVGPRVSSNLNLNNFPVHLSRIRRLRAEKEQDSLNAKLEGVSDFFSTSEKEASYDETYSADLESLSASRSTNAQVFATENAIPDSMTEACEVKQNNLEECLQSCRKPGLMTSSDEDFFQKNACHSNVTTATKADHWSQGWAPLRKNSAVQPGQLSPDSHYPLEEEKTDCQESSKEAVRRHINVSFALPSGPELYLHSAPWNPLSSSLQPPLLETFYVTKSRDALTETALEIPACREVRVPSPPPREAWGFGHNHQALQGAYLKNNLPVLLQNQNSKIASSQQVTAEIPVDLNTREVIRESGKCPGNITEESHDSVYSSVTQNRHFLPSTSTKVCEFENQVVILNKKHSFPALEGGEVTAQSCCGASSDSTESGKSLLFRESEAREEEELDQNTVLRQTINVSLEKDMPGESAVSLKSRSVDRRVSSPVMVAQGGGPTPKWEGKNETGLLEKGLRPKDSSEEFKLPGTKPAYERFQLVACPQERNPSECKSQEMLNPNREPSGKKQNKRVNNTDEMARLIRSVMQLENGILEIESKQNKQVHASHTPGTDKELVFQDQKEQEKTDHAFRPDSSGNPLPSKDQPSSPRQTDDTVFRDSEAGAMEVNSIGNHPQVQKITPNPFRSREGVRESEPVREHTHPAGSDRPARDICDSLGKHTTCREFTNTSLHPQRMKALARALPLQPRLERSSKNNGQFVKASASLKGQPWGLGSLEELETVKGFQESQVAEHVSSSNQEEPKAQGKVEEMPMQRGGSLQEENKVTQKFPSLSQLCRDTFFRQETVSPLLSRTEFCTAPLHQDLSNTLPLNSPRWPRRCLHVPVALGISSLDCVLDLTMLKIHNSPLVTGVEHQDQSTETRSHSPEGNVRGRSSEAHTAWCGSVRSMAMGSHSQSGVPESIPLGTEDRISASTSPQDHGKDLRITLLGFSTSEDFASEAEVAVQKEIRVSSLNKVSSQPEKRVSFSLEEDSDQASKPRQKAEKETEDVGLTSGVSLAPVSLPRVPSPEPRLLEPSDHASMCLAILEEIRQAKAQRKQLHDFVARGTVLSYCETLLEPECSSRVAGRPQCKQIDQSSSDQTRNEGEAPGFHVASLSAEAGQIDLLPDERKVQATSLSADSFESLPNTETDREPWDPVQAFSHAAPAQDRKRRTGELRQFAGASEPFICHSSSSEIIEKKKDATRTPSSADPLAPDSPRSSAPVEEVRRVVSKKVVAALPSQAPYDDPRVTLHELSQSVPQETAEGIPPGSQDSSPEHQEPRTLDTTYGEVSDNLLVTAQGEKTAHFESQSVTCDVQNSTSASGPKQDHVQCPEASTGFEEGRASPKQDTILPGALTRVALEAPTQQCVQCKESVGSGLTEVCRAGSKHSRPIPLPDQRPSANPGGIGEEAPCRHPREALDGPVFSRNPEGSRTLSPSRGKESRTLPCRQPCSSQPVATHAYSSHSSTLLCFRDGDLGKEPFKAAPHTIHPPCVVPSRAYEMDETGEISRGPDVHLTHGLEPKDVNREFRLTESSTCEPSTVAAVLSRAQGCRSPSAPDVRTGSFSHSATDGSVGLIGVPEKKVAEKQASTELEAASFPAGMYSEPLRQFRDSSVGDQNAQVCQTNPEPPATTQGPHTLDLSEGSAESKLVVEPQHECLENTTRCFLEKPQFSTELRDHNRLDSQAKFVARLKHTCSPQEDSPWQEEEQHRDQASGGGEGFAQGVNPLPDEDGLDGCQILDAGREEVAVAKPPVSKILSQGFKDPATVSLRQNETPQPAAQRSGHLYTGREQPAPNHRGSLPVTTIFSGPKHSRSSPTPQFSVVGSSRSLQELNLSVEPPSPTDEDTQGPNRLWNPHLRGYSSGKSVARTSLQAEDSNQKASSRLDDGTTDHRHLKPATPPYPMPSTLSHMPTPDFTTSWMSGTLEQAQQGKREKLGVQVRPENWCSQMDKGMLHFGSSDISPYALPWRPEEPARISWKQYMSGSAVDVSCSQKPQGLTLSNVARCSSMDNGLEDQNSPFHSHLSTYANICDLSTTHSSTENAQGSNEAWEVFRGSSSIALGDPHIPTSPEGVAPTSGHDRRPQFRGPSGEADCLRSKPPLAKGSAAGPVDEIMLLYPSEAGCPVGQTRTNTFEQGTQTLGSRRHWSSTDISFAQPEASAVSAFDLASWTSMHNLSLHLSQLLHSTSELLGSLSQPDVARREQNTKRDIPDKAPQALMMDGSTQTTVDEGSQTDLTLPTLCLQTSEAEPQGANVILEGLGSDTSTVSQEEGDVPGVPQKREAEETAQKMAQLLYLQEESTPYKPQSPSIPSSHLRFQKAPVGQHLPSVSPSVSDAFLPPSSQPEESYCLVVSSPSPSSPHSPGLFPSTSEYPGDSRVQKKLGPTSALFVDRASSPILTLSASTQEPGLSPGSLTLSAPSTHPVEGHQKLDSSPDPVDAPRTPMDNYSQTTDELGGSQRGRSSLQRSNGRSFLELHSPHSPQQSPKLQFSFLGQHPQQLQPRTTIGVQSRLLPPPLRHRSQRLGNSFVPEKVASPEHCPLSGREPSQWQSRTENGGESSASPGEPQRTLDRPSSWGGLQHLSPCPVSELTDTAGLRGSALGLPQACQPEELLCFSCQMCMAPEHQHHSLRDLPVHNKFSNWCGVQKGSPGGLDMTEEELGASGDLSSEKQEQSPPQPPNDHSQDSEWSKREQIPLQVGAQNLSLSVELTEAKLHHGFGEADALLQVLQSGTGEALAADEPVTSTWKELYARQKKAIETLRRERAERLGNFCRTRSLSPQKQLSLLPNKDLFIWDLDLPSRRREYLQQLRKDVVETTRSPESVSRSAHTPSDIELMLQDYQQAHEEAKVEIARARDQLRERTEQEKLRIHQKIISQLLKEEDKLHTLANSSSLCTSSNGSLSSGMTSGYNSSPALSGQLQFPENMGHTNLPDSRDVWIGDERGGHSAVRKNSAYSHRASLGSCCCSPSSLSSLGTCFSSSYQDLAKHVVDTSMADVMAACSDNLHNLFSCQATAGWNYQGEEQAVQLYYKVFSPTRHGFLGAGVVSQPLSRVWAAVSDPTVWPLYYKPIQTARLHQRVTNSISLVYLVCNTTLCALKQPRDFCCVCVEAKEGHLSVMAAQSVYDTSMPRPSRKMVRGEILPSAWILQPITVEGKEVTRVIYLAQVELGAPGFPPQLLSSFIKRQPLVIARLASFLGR
UniProt Q8N1S5, sequence (Q8N1S5 whole entry, looked up): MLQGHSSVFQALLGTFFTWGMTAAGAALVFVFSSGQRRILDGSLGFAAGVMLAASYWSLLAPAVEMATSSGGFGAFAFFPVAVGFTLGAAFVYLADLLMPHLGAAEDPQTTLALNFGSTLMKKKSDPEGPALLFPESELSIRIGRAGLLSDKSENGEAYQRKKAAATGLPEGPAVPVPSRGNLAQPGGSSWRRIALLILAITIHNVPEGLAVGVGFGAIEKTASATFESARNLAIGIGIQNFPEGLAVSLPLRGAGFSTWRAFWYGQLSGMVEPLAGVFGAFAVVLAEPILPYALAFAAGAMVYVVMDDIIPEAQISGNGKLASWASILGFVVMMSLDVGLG
UniProt P62318, sequence (P62318 whole entry, looked up): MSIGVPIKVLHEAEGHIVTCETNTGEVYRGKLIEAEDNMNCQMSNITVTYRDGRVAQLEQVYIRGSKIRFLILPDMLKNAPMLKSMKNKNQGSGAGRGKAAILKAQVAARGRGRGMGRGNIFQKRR

Target | log2 fold change [1] | log2 fold change [2] | log2 fold change [3] | log2 fold change [4] | log2 fold change [5] | log2 fold change [6] | log2 fold change [7] | log2 fold change [8] | log2 fold change [9] | log2 fold change [10]
TIPRL (UniProt O75663) | -0.057 | -0.114 | -0.209 (active) | -0.068 | 0.033 | 0.095 | 0.069 | -0.032 | -0.06 | -0.012
STARD9 (UniProt Q9P2P6) | -0.179 | -0.029 | 0.058 | 0.073 | 0.007 | 0 | -0.026 | 0.025 | -0.048 | 0.028
TK1 (UniProt K7ERV3) | -0.127 | -0.054 | -0.005 | 0.022 | -0.071 | -0.003 | – | -0.039 | -0.116 | –
STK26 (UniProt Q9P289) | 0.07 | -0.005 | -0.111 | -0.057 | -0.063 | 0.034 | 0.092 | 0.069 | -0.017 | -0.007
TEX264 (UniProt Q9Y6I9) | 0.548 (active) | -0.001 | 0.215 | -0.033 | 0.006 | -0.012 | -0.054 | 0.02 | -0.093 | 0.515
SYF2 (UniProt O95926) | 0.099 | 0.089 | -0.032 | 0.101 | -0.022 | -0.11 | -0.069 | 0.016 | 0.14 | -0.153
SLC27A4 (UniProt Q6P1M0) | -0.086 | -0.043 | -0.034 | 0.016 | -0.024 | 0 | 0.043 | 0.022 | -0.073 | -0.1
ST3GAL2 (UniProt Q16842) | -0.066 | 0.101 | -0.04 | 0.008 | -0.028 | -0.013 | 0.008 | -0.003 | -0.016 | -0.05
STX17 (UniProt P56962) | 0.027 | -0.073 | -0.096 | 0.126 | -0.001 | -0.02 | 0.254 | 0.087 | -0.026 | -0.059
SUPT16H (UniProt Q9Y5B9) | -0.017 | -0.111 | -0.183 | -0.158 | 0.207 | 0.178 | 0.198 | 0.109 | -0.227 | 0.025
TMBIM1 (UniProt Q969X1) | 0.079 | -0.229 | -0.008 | -0.259 | 0.062 | -0.034 | -0.208 | 0.067 | -0.149 | 0.021
SLK isoform 2 (UniProt Q9H2G2) | -0.314 (active) | -0.042 | -0.058 | -0.014 | 0.048 | 0.006 | 0.074 | 0.124 | 0.009 | -0.044
SRP68 (UniProt Q9UHB9) | -0.068 | -0.08 | -0.094 | -0.035 | 0.101 | 0.08 | 0.095 | 0.08 | 0.096 | -0.062
SUCLA2 (UniProt Q9P2R7) | -0.021 | -0.058 | -0.128 | -0.077 | 0.014 | 0.107 | 0.068 | -0.039 | -0.028 | -0.046
SURF1 (UniProt Q15526) | -0.007 | 0.014 | -0.176 | -0.135 | 0.077 | 0.059 | 0.112 | -0.04 | -0.031 | -0.043
TBC1D23 (UniProt Q9NUY8) | 0.015 | -0.135 | -0.33 (active) | -0.009 | 0.06 | 0.115 | 0.045 | 0.02 | -0.073 | -0.047
SNX15 (UniProt Q9NRS6) | 0.106 | -0.135 | -0.048 | -0.133 | 0.061 | 0.436 (active) | 0.113 | 0.276 | – | -0.073
SLC38A2 (UniProt Q96QD8) | -0.023 | -0.046 | -0.037 | -0.12 | 0.018 | – | 0.025 | 0.054 | 0.014 | -0.088
SLC39A11 (UniProt Q8N1S5) | 0 | -0.027 | -0.085 | 0.024 | -0.016 | -0.063 | -0.059 | 0.078 | – | -0.122
TACC2 (UniProt O95359) | -0.013 | -0.027 | -0.052 | -0.187 | 0.035 | -0.033 | 0.003 | 0.116 | – | -0.073
SNRPB2 (UniProt P08579) | 0.047 | -0.012 | 0.03 | 0.038 | -0.016 | -0.027 | 0.023 | 0.051 | 0.046 | -0.034
SLC25A39 (UniProt Q9BZJ4) | 0.059 | -0.183 | -0.345 | -0.105 | 0.061 | -0.05 | -0.015 | 0.023 | 0.073 | 0.223
SPTBN1 (UniProt Q01082) | -0.051 | -0.04 | -0.041 | -0.016 | 0.011 | 0.026 | -0.009 | 0.127 | 0.009 | -0.007
SLC35F6 (UniProt Q8N357) | -0.068 | 0.045 | -0.161 | 0.005 | -0.185 | – | -0.026 | 0.023 | 0.074 | 0.025
SSRP1 (UniProt Q08945) | -0.017 | -0.012 | -0.078 | 0.003 | 0.007 | 0.059 | 0.155 | 0.007 | -0.171 | -0.013
STAT5A (UniProt P42229) | -0.115 | -0.112 | -0.112 | -0.115 | 0.112 | 0.061 | 0.194 | 0.037 | -0.029 | 0.061
STRN (UniProt O43815) | -0.055 | 0.019 | -0.037 | 0.019 | -0.008 | 0.024 | 0.028 | 0 | -0.051 | -0.031
SYNE2 isoform 2 (UniProt Q8WXH0) | -0.229 | -0.172 | 0.087 | -0.134 | -0.125 | 0.072 | 0.053 | -0.056 | – | 0.03
SRSF10 (UniProt O75494) | 0.059 | -0.096 | 0.444 | 0.063 | -0.047 | 0.048 | -0.153 | 0.103 | 0.304 | -0.152
SNRPD3 (UniProt P62318) | 0.034 | -0.01 | 0.025 | 0.013 | -0.059 | -0.067 | -0.019 | 0.092 | 0.271 (active) | -0.055

— the supplement of paper PMC10849652
